From PubChem BioAssay
An excerpt weighted towards active compounds, which were near 18% of everything screened.
DT40 TDP1 CPT = growth inhibition of DT40 Tdp1-/-;hTDP1 cells with camptothecin (screen for TDP1 inhibitors); chicken DT40 Tdp1-/-;hTDP1 cells + 20 nM CPT, ATP luminescence, 48 h; Potency, µM (highest dose often 46.2 µM), without a hit: at the top dose activity change, negative = growth inhibition, most hits filed as inhibitors; 12% of 420,000 active; further: potency means the concentration at half of the fitted maximal effect; nearly all actives have a fitted effect of over 55% in size
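Chicken DT40 Tdp1-/- cells complemented with human TDP1, 400 cells/well, exposed to compounds plus 20 nM camptothecin for at least 48 h at 37 C; viability read as ATP content by CellTiter-Glo luminescence.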
CtBP-E1A blk = CtBP/E1A binding inhibition; AlphaScreen GST-E1A/His-CtBP binding, 1536-well; stronger effect = lower value; activity change, % (test concentration not listed); 0.49% of 340,000 active; AID 651724; in the data active means activity change below about -65%; inconclusive means mostly about -30% to -63%
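AlphaScreen with 125 nM GST-E1A and 125 nM His-CtBP (5X stocks) in Tris pH 8.0, 300 mM NaCl, BSA, Tween 20, TCEP. Compounds preincubated 2 h at 37 deg C, then glutathione donor/nickel acceptor beads added for 1 h at 37 deg C in dark.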
TDP1 cell noCPT = qHTS for Inhibitors of human tyrosyl-DNA phosphodiesterase 1 (TDP1): qHTS in cells in absence of CPT | DT40 Tdp1-/- hTDP1 cells, no CPT, ATP luminescence, 48 h | 15% of 420,000 active | Potency, µM (titrated, usually from 46.2 µM), inactives show top-dose activity change, negative = growth inhibition, actives largely listed as inhibitors; further: potency means the concentration at half of the fitted maximal effect; nearly all actives have a fitted effect of over 55% in size
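Growth kinetics read by CellTiter-Glo luminescence after ≥48 hr at 37 °C. Cells: DT40 Tdp1-/- stably carrying human TDP1, 400 per well, compound exposure in the absence of CPT (DMSO vehicle).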
Six1-Eya2 inh = inhibitors of human Six1/Eya2 interaction; Q15475+O00167; 0.56% of 360,000 active; AlphaScreen GST-Six1/His-Eya2 binding, biochemical; stronger effect = lower value; activity change, % (no concentration beside the values); in the data active means activity change below about -65%; inconclusive means mostly about -30% to -63%
Target sequence (O00167 whole entry, looked up): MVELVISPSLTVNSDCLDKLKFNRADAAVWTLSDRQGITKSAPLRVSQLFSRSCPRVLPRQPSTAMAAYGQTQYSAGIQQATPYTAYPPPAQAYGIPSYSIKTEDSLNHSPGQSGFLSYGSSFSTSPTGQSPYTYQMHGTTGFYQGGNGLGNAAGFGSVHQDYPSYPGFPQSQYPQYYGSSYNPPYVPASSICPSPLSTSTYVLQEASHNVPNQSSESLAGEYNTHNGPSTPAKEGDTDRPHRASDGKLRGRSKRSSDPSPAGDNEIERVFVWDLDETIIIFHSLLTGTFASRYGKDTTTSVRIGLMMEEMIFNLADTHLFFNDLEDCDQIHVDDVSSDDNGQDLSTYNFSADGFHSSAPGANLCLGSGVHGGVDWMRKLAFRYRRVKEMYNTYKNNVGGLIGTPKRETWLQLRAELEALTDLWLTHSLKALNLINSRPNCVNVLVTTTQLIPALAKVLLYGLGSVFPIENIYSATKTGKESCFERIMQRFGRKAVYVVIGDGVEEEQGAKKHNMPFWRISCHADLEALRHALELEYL
Target sequence (Q15475 whole entry, looked up): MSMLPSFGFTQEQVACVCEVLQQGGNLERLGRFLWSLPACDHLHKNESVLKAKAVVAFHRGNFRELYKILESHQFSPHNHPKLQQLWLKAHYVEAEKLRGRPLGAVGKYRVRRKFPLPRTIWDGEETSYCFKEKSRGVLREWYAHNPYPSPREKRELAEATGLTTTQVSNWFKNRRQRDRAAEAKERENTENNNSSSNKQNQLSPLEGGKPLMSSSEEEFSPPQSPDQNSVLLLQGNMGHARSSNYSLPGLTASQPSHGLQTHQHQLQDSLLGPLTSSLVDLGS
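GST-Six1 + His-Eya2 (5X stock: 250/500 nM); Tris pH 8.0, 300 mM NaCl, 0.05% BSA, 0.02% Tween 20; GSH donor/Ni acceptor beads; 1 h 37 °C dark; AlphaScreen readout.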
TDP1 inh = inhibitors of human tyrosyl-DNA phosphodiesterase TDP1; Q9NUW8; AID 485290; Potency, µM (doses to about 130 µM), for inactives: at the highest dose activity change, negative = inhibition, most hits filed as inhibitors; 0.28% of 350,000 active; recombinant TDP1, AlphaScreen DNA substrate cleavage; further: potency means the concentration at half of the fitted maximal effect; nearly all actives have a fitted effect of over 40% in size
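Steps: enzyme plus compound, 15 min RT; add biotin/phosphotyrosine-FITC oligonucleotide (15 nM final), react 5 min; add donor/acceptor beads (10 ug/ml final), 10 min; read AlphaScreen. Tdp1 at 1 nM final.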
IL-1B inflam inh = inflammasome signaling inhibition, IL-1 beta readout; THP-1 LPS/ATP IL-1B secretion, AlphaLISA, 16 h; stronger effect = lower value; activity change, % at 57.5 µM; 4.7% of 360,000 active; AID 743279; in the data active means activity change below about -50%; inconclusive means mostly about -30% to -49%
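THP-1 cells pretreated 1 hr with compounds (up to 57.5 uM final), then stimulated with LPS (250 ng/mL final) plus ATP (1.25 mM final); secreted IL-1B measured by AlphaLISA after 16 hr, decreased signal indicating inhibition.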
Starred values were filed as active, the others as inactive; i = inactive; ? = inconclusive; . = no result given; [ ] = dose if it differs, or a comment. Unless noted, the call rests on the fitted dose curve; in most records, active means well fitted curve in the direction sought with a large enough effect; inconclusive means small, poorly fitted or top-dose-only effect, or another doubt; inactive means no such curve, though single readings can be large; an effect the other way counts as inactive or inconclusive. On the % scale 0 is the no-effect control and ±100 the full control effect.

SMILES	DT40 TDP1 CPT	CtBP-E1A blk	TDP1 cell noCPT	Six1-Eya2 inh	TDP1 inh	IL-1B inflam inh
FC(F)(F)c1cc(Nc2ccccc2)nc(-c2ccccn2)n1	?	-24	26µM*	-17	.	-22
Cc1cccc([C@@H]2[C@@H]3C(=O)N(Cc4ccccc4)C(=O)[C@@H]3[C@]3(Cc4ccccc4)C(=O)N(c4ccccc4)C(=O)N23)c1	-12%	.	-9%	6	-2%	17
O=C(N/C(=C/c1cccc(Br)c1)c1nc(=S)[nH][nH]1)c1ccccc1	?	-9	?	1	5%	-100*
CCC1(C)Cc2c(sc3nc(SC)n(-c4ccc(C)cc4)c(=O)c23)CO1 (centres undefined)	?	.	15µM*	.	.	.
COc1ccc(CNC(=O)C[C@H]2C[C@H](C(=O)N3CCCCC3)[C@@]3(C)c4[nH]c5cc(-c6ccco6)ccc5c4CCN3C2=O)cc1OC	?	-16	18µM*	-21	4%[56.1 µM]	0
CCC1=C(c2ccc(C)cc2)S(=O)(=O)N=C1N1CCC(C(=O)NCCc2ccc(Cl)cc2)CC1	13µM*	.	10µM*	.	4%	.
CN(CC(=O)Nc1c(Cl)cccc1Cl)C(=O)c1cc2ccccc2cc1O	0%	-23	?	3	-6%	-6
COc1ccc(CCN2C(=O)N(c3ccc(F)cc3)C(=O)C2CC(=O)Nc2ccccc2)cc1OC (centres undefined)	?	.	-24%	.	-1%	.
CCc1nc2ccc(C(=O)N(C)Cc3ccccc3)cn2c1N(C)Cc1ccc(OC)cc1	12µM*	-9	12µM*	-11	.	-14
Cc1c(C(=O)Nc2ccc3c4c(cccc24)CC3)cccc1[N+](=O)[O-]	?	0	16µM*	-6	5%	47
CCc1cc([N+](=O)[O-])cc(CC)c1N	-1%	2	-15%	-1	8%	-9
CCOc1ccccc1CNC(=O)c1cnc2sc(N3CCCCCC3)nn2c1=O	?	.	?	.	5%	.
COc1ccc(/C=C2\SC(=Nc3ccccc3Cl)NC2=O)c(OC)c1	26µM*	-5	15µM*	-5	.	-52*
CC1CCCN(S(=O)(=O)c2ccc(C(=O)Nc3nnc(-c4ccccn4)o3)cc2)C1 (centres undefined)	?	.	21µM*	0	10%	14
CCCNC(=O)c1ccc(CN2CCc3ccccc3C2)cc1	-10%	3	-24%	9	4%[56.1 µM]	2
O=C(Nc1ccnn1C1CCN(Cc2ccc3nonc3c2)CC1)c1cccc(F)c1	?	-2	-20%	2	2%	?
COc1ccc(OC)c(NC(=O)CSc2nnc(CCCO)n2-c2ccccc2)c1	-30%	0	-15%	1	9%	-11
COc1ccc(N2Cc3cccc(C(=O)Nc4cc(C)cc(C)c4)c3C2=O)cc1	7%	.	-30%	.	-6%	.
CC(C)C[C@@H](CN1CCC[C@@H]1CN1C(=S)NC[C@@H]1Cc1ccccc1)N1C[C@H](Cc2ccc(O)cc2)N(CCc2ccccc2)C1=S	?	-5	18µM*	-10	.	0
CC1(C(=O)NCc2cccc(Cl)c2)Cc2c(-c3ccc(C(N)=O)cc3)ccnc2O1 (centres undefined)	-27%	0	?	-2	.	-16
CCN1CCc2nc3ccccc3c(C(=O)Nc3ccc(C#N)cc3)c2C1	?	.	?	-5	5%	23
CC(C)c1ccc(NC(=O)Nc2nc(C(N)c3ccccc3)cs2)cc1 (centres undefined)	?	-13	23µM*	-21	.	-94*
CC(=O)C1=C(O)CC(c2ccccc2)CC1=NCCc1c(C)[nH]c2ccc(C)cc12 (centres undefined)	?	-19	?	1	-3%	1
COc1ccc(CNC(=O)CCS(=O)(=O)c2ccc3c(c2)CCN3C(C)=O)cc1	-29%	7	-3%	-92*	-1%	15
CCc1ccc(C2c3c(-c4ccccc4O)n[nH]c3C(=O)N2Cc2cccnc2)cc1 (centres undefined)	16µM*	.	?	.	7%	.
SMILES	DT40 TDP1 CPT	CtBP-E1A blk	TDP1 cell noCPT	Six1-Eya2 inh	TDP1 inh	IL-1B inflam inh
COc1ccc(/C=N/NC(=O)c2ccc(F)cc2)cc1CN1CCc2cc(OC)c(OC)cc2C1C (centres undefined)	?	-13	18µM*	-4	6%	-59*
CCc1cc(-c2nnn(CCC3COCCO3)c2CC)ccc1-c1cn(CCc2c[nH]c3ccccc23)nn1 (centres undefined)	16µM*	-7	12µM*	-15	.	13
O=C(Nc1ccc(-c2nc3cc(NC(=O)c4ccc(Cl)cc4)ccc3o2)cc1)c1ccc(Cl)cc1	0%	.	4.1µM*	.	-1%	.
Cc1nnc(N2CCCC(C(=O)NCc3ccc(OC(C)C)cc3)C2)c2nn(-c3ccccc3)c(C)c12 (centres undefined)	?	-7	?	0	1%	?
CCc1ccccc1N(C)C(=O)c1cn(CC(C)C)c(=O)c2cc(OC)c(OC)cc12	10µM*	.	10µM*	.	6%	.
CCOc1ccc(NC(=O)COc2ccccc2C(=O)NCc2ccccc2)cc1	-30%	-7	?	8	0%	-2
COc1ccc(-c2sc3cc(OC)ccc3c2-c2ccc(OCCN3CCCCC3)cc2)cc1	4.6µM*	-24	5.8µM*	?	.	?
CCOC(=O)c1cc2c(c(CSc3nc4ccccc4c(=O)n3Cc3ccco3)c1)OCOC2	?	-2	-28%	-2	-1%	-2
Cc1ccccc1C(=O)NC(C)c1ccc2c(c1)CCCC2 (centres undefined)	?	-3	?	13	2%	25
Cc1ccc(S(=O)(=O)N2CCOCC2)cc1NC(=O)c1cc2c(s1)CCC2	?	-4	16µM*	-7	6%	?
CCCC1=[N+](CC(=O)c2ccccc2)CCn2cccc21	23µM*	-8	26µM*	-1	3%	i
COc1ccc(C=NNC(=O)CCCC(=O)NN=Cc2ccc(OC)c(O)c2)cc1O	11%	1	-4%	-7	.	-13
CC(C)c1ccc(Nc2ncc3c(n2)CCN(C(=O)Nc2ccc(F)c(Cl)c2)C3)cc1	?	0	?	2	.	-13
C=C(C)C(=O)NNc1ccccc1	5.2µM*	6	7.3µM*	-1	6%	4
O=C(Oc1ccccc1C(=O)Nc1ccccc1)c1ccc(Br)c([N+](=O)[O-])c1	-21%	6	?	-8	6%	-73*
CSc1ccc(/C=N/Nc2cccc(C(=O)O)c2)cc1	3%	-17	-26%	?	1.1µM*	10
COc1ccc(C(CC(=O)N2CCCCC2)c2c(OC)cc(OC)c3c(-c4ccccc4)cc(=O)oc23)cc1 (centres undefined)	?	.	?	-10	.	-19
COC(=O)c1nc2n(n1)C(c1cc(OC)ccc1OC)C=C(c1ccc(Br)cc1)N2 (centres undefined)	?	.	?	.	7%	.
CCOC(=O)c1c(C)[nH]c(C(=O)OCC(=O)Nc2sc(C(=O)N(C)C)c(C)c2C(=O)OCC)c1C	?	0	23µM*	-5	.	-51*
